According to PubChem BioAssay AID708 (SRMLSC, 2007):
The campaign covered roughly 65,000 compounds. Fewer than 10 were called active.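 Rule for the calls: active = at 10 µM dose, initial 340 nm absorbance at least 2 fold that of control wells; inactive = change under 2 fold.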 A selection follows.

Assay: A340 optical interference by library compounds – biochemical, MLSMR library, data from PS, PMK, MK assays, artefact control, profiling panel (AID 708);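 note: initial absorbance extrapolated from kinetic A340 decline of NADH oxidation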
Conditions: compound absorbance at 340 nm, fold over control; at 10 µM; active compounds read high

Fold change, inactive:
CCCCCN(C(=O)NC(=O)Nc1ccccc1C)S(C)(=O)=O 1, CCNc1nc(N)nc(Oc2ccc(OCC)nn2)n1 1.07, CCOC(=O)CSc1nncc2ccc(OC)c(OC)c12 1.07, CCN(CC)S(=O)(=O)c1cc(C(=O)Nc2ccccn2)ccc1C 1.09, Cc1c2cnn(-c3ccccc3)c(=O)c2c(C)n1CCCC(=O)N1CCN(C)CC1 1.06, CNC(=O)c1cc2c(ccc3ccccc32)oc1=N 1.04, CSc1ncccc1C(=O)OCC(=O)N1CCOCC1 1.01, COc1ccc(-c2cn3ccsc3n2)cc1 1, CCCn1c(C(O)c2ccc(OCC)cc2)nc2ccccc21 (stereo unspecified) 1.02, O=C(NCc1ccco1)C1CCCN(S(=O)(=O)c2cccc3nonc23)C1 (stereo unspecified) 1.03, CCn1nc(NC(=O)c2ccco2)c2cc3ccc(C)cc3nc21 1.07, Cc1ccc(-n2nc(-c3ccco3)cc2C(=O)NCc2cccnc2)cc1 0.99, COc1ccc(C2CC(c3ccc(C)cc3)Nc3nc(N)nn32)cc1 (stereo unspecified) 1.02, Cc1ccc(C(=O)Nc2nnc(-c3ccncc3)s2)o1 1.33, CN(CCC#N)c1ncnc2scc(-c3ccccc3)c12 1.03, COc1ccc(C2CC(c3ccc(C)cc3)Nc3ncnn32)cc1 (stereo unspecified) 0.99, CSc1nsc(SC)c1NC(=O)OC1CCCCC1 1.03, Cc1ccc(NC2=NC(c3ccccc3)n3c(nc(C)cc3=O)N2)cc1 (stereo unspecified) 1.01, Cc1ccc(C2c3c(oc4ccc(C)cc4c3=O)C(=O)N2CCCN2CCOCC2)cc1 (stereo unspecified) 1.07, Cc1occc1C(=O)Nc1nnc(-c2ccncc2)s1 1.18, CCn1c(SCC(=O)NCc2ccco2)nnc1-c1ccc(N)cc1 1.03, COc1cccc(OCCOc2cccc(/C=N/n3cnnc3)c2)c1 1.05, C=CCn1c(CC(=O)Nc2cccc(OC)c2)nnc1SCC(=O)NC1CCCCC1 1.04, Cc1ccc(NC(=O)CS(=O)CC(=O)N(c2ccccc2)C(C)C(=O)NC2CCCC2)cc1 (stereo unspecified) 0.99, CCCOc1ccccc1-c1nc(SCCC(=O)O)n[nH]1 1, O=c1cccc(-c2ccc(Br)cc2)o1 1.07, CN1C(C)(C)CC(NC(=O)CCC(=O)NC2CC(C)(C)N(C)C(C)(C)C2)CC1(C)C 1.05, Cc1ccc(S(=O)(=O)NCc2csc(C)n2)c(C)c1 0.97, CCOC(=O)c1ccccc1NC(=O)CC1Nc2ccccc2NC1=O (stereo unspecified) 1.07, O=C(CCCOc1ccccc1)Nc1cccc(C(=O)O)c1 1.03, O=P(c1cccs1)(c1cccs1)c1cccs1 1.01, Cc1nnc(SCc2ccc(C(=O)c3ccc(Cl)cc3)o2)n1-c1ccccc1 1.14, c1csc(-c2cn3c(n2)SCC3)c1 1.03, COc1ccc(OCc2cccc(C(=O)N3CCCC3)c2)cc1 0.98, CCCC(=O)C1=C(N(C)c2ccccc2)CC(C)(C)C(C(=O)OC)C1=O (stereo unspecified) 1.04, c1ccc(-c2nnc(SCc3nc4ccccc4[nH]3)o2)cc1 1, CC(=O)c1cccc(NC(=O)N2CCCC2C(=O)NCCC(C)C)c1 (stereo unspecified) 1, Cc1ccccc1S(=O)(=O)Cc1ccc(C(=O)NCCN2CCCCC2C)o1 (stereo unspecified) 0.98, CCOc1ccc(C2C(C(=O)O)c3ccccc3C(=O)N2CCN2CCOCC2)cc1 (stereo unspecified) 1.01, Cc1ccccc1OCCC(=O)Nc1c(C)n(C)n(-c2ccccc2)c1=O 1.04, COc1ccccc1NC1=NC(c2ccc(Cl)cc2)N=C(N)N1 (stereo unspecified) 1.01, CC1CN(C(=O)CN2C(=O)NC(C)(c3ccccc3)C2=O)CC(C)O1 (stereo unspecified) 1.02, CCC(C)Sc1nc(C)nc2c1c(=O)n(C)c(=O)n2C (stereo unspecified) 1.03, CCNc1nc(NCC)nc(N(C)n2cnnc2)n1 1.02, CC(C)c1cc(C(=O)O)on1 0.99, O=C(CCCC(=O)N(CC(=O)NC1CCCC1)Cc1ccccc1Cl)Nc1ccccn1 1.01, O=C(CCN1C(=O)C2C3C=CC(C3)C2C1=O)Nc1ccccc1F (stereo unspecified) 0.99, COc1ccc(OC)c(C(c2nnnn2C(C)(C)C)N2CCc3ccccc3C2)c1 (stereo unspecified) 1.04, O=C(OCC(=O)N1CCN(C(=O)c2ccco2)CC1)c1ccccc1Cc1ccccc1 1, CC(C)CCNC(=O)CCNS(=O)(=O)c1ccc(Cl)cc1 0.97, Cc1cc(/C=N/n2cnnc2)c(C)n1-c1cccc(C(=O)O)c1 1.11, O=C(CNCCO)NC12CC3CC(CC(C3)C1)C2 1.03, CCN(c1ccccc1)S(=O)(=O)c1ccc(N)cc1 1.02, CC(=O)NS(=O)(=O)c1ccccc1 1, CCC(CC)c1nnc(NS(=O)(=O)Cc2ccccc2)s1 1.04, CCOc1cc(S(=O)(=O)NC2CC(C)(C)NC(C)(C)C2)ccc1F 1.05, O=C1CCCC(O)=C1C=NCCc1ccccc1 0.99, O=C(Nc1cc(=O)[nH]c2ncnn12)c1ccccc1Cl 0.98, Cn1c2c(c(=O)n(C)c1=O)C(c1ccc(O)cc1)Nc1ccccc1O2 (stereo unspecified) 1, Cc1occc1C(=O)N1CCCc2ccccc21 1.01, COc1ccc(C2SCCN2S(=O)(=O)c2ccccc2)cc1OC (stereo unspecified) 0.98, Cc1cc(C)cc(N(C(C)C(=O)Nc2c(C)n(C)n(-c3ccccc3)c2=O)S(C)(=O)=O)c1 (stereo unspecified) 1.05, Cn1nnnc1SCC(=O)N1CCN(Cc2ccccc2)CC1 1.01, CC(=O)Nc1cc(C(=O)O)ccc1S(=O)(=O)c1ccc(Cl)cc1 1.03, CCC1CCCCN1CCNS(=O)(=O)c1ccc2c(c1)CCN2C(C)=O (stereo unspecified) 1.03, O=C(CSc1nnc(-c2ccoc2)o1)N1CCOCC1 1.05
